# “And” between values parts separate entries of the source, which are not always exact repeats. Identical values can stand only once. Records with an inconclusive call do not appear. Where a call stands in place of a potency, no number is given. More than one record can exist for a structure, and the calls need not agree. The source made the active and inactive calls. Calls follow the shape of the dose curve; as a rule, active = well fitted curve in the direction sought with a large enough effect in the repeat runs; inconclusive = weak or mixed curves; inactive = no such curve, though single readings can be large; an effect the other way counts as inactive or inconclusive.
# Assay: qHTS assay to identify small molecule HDAC inhibitors (AID 1259364); also: top concentration of the series differs between compounds; nearly all actives have a fitted effect of over 45% in size
# Settings: HCT-116 HDAC-Glo I/II luminescence, 2 h; series mostly up to 92.4 µM
# Procedure, shortened: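 Homogeneous cell-based luminescent assay of endogenous class I/II HDAC activity; HCT-116 cells, 2 h compound exposure, 30 min HDAC-Glo development at RT.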
row,SMILES,Potency
1,CN1CCc2cccc3c2[C@H]1Cc1ccc(O)c(O)c1-3,inactive
2,CCCCCCCCCCCCCCCC[N+](C)(C)Cc1ccccc1,inactive
3,C=CCc1ccc(O)c(OC)c1,inactive
4,NC(CO)(CO)CO,inactive
5,CS(=O)(=O)OCCCCOS(C)(=O)=O,inactive
6,O=S1(=O)OC(c2ccc(O)cc2)(c2ccc(O)cc2)c2ccccc21,inactive
7,CC(C)C(=O)Nc1ccc([N+](=O)[O-])c(C(F)(F)F)c1,inactive
8,CCCCCCc1ccc(O)cc1O,inactive

# Assay: qHTS assay to identify small molecule HDAC inhibitors - cell viability counter screen (AID 1259365); also: nearly all actives have a fitted effect of over 50% in size; also: potency is read from the fitted curve at half-maximal effect
# Settings: HCT-116 viability, CellTiter-Glo ATP luminescence, 2 h; series mostly up to 92.4 µM
# Procedure, shortened: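 Viability readout: CellTiter-Glo luminescence. Wild-type HCT-116 cells, 2hr compound treatment following overnight attachment at 37 C.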
row,SMILES,Potency
1,COc1ccc(C(Cl)=C(c2ccc(OC)cc2)c2ccc(OC)cc2)cc1,inactive
2,NS(=O)(=O)c1cc2c(cc1Cl)NCNS2(=O)=O,inactive
3,COc1ccc2c(c1)c(CC(=O)O)c(C)n2C(=O)c1ccc(Cl)cc1,inactive
4,O=c1[nH]cnc2c1ncn2[C@H]1CC[C@@H](CO)O1,inactive
5,Cc1ncc([N+](=O)[O-])n1CCO,inactive
6,CCc1nc(N)nc(N)c1-c1ccc(Cl)cc1,inactive
7,CN(C)C(=O)Nc1ccc(Cl)c(Cl)c1,inactive
8,CCCCOC(=O)c1ccc(O)cc1,inactive
9,CC12CCC(CC1)C(C)(C)O2,inactive
10,CCOc1ccc(NC(C)=O)cc1,inactive
11,CCCCC1(COC(=O)CCC(=O)O)C(=O)N(c2ccccc2)N(c2ccccc2)C1=O,inactive
12,CCCc1cc(=O)[nH]c(=S)[nH]1,inactive
13,CCOC(N)=O,inactive
14,CCN(CC)C(=O)c1cccc(C)c1,inactive
15,CCCCCCCC(=O)OCC(COC(=O)CCCCCCC)OC(=O)CCCCCCC,inactive
16,O=C1OC2(c3ccccc31)c1cc(Br)c(O)c(Br)c1Oc1c2cc(Br)c(O)c1Br,inactive
17,NC(=O)c1cccnc1,inactive
18,CN1[C@@H]2CC(OC(=O)[C@H](CO)c3ccccc3)C[C@H]1[C@@H]1O[C@@H]12 (stereo partly specified),inactive
19,CN(C)CCOC(c1ccccc1)c1ccccc1,inactive
20,CC(=O)CCC(=O)O,inactive
21,Cc1c(C(=O)O)c(O)cc2c1C(=O)c1c(O)c([C@@H]3O[C@H](CO)[C@@H](O)[C@H](O)[C@H]3O)c(O)c(O)c1C2=O,27.3 µM (active) and inactive
22,CN1CCc2cccc3c2[C@H]1Cc1ccc(O)c(O)c1-3,inactive
23,CCCCCCCCCCCCCCCC[N+](C)(C)Cc1ccccc1,inactive
24,C=CCc1ccc(O)c(OC)c1,inactive
25,NC(CO)(CO)CO,inactive
26,CS(=O)(=O)OCCCCOS(C)(=O)=O,inactive
27,O=S1(=O)OC(c2ccc(O)cc2)(c2ccc(O)cc2)c2ccccc21,inactive
28,CC(C)C(=O)Nc1ccc([N+](=O)[O-])c(C(F)(F)F)c1,inactive
29,CCCCCCc1ccc(O)cc1O,inactive

# Assay: qHTS assay to identify small molecule agonists of the sonic hedgehog signaling (Shh) pathway - cell viability counter screen (AID 1259366); also: nearly all actives have a fitted effect of over 50% in size; also: potency is read from the fitted curve at half-maximal effect
# Settings: NIH/3T3 Gli1-Luc viability, CellTiter-Fluor, 24 h; series mostly up to 92.4 µM
# Procedure, shortened: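 Viability measured fluorometrically (CellTiter-Fluor, 1hr, 37C) in 3T3 Gli1-Luc reporter cells after 23hr compound exposure within a 24hr incubation at 37C/5% CO2.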
row,SMILES,Potency
1,COc1ccc(C(Cl)=C(c2ccc(OC)cc2)c2ccc(OC)cc2)cc1,inactive
2,NS(=O)(=O)c1cc2c(cc1Cl)NCNS2(=O)=O,inactive
3,COc1ccc2c(c1)c(CC(=O)O)c(C)n2C(=O)c1ccc(Cl)cc1,inactive
4,O=c1[nH]cnc2c1ncn2[C@H]1CC[C@@H](CO)O1,inactive
5,Cc1ncc([N+](=O)[O-])n1CCO,inactive
6,CCc1nc(N)nc(N)c1-c1ccc(Cl)cc1,inactive
7,CN(C)C(=O)Nc1ccc(Cl)c(Cl)c1,inactive
8,CCCCOC(=O)c1ccc(O)cc1,inactive
9,CC12CCC(CC1)C(C)(C)O2,inactive
10,CCOc1ccc(NC(C)=O)cc1,inactive
11,CCCCC1(COC(=O)CCC(=O)O)C(=O)N(c2ccccc2)N(c2ccccc2)C1=O,inactive
12,CCCc1cc(=O)[nH]c(=S)[nH]1,inactive
13,CCOC(N)=O,inactive
14,CCN(CC)C(=O)c1cccc(C)c1,inactive
15,CCCCCCCC(=O)OCC(COC(=O)CCCCCCC)OC(=O)CCCCCCC,inactive
16,O=C1OC2(c3ccccc31)c1cc(Br)c(O)c(Br)c1Oc1c2cc(Br)c(O)c1Br,inactive
17,NC(=O)c1cccnc1,inactive
18,CN1[C@@H]2CC(OC(=O)[C@H](CO)c3ccccc3)C[C@H]1[C@@H]1O[C@@H]12 (stereo partly specified),inactive
19,CN(C)CCOC(c1ccccc1)c1ccccc1,inactive
20,CC(=O)CCC(=O)O,inactive
21,Cc1c(C(=O)O)c(O)cc2c1C(=O)c1c(O)c([C@@H]3O[C@H](CO)[C@@H](O)[C@H](O)[C@H]3O)c(O)c(O)c1C2=O,26.6 µM (active) and 27.3 µM (active)
22,CN1CCc2cccc3c2[C@H]1Cc1ccc(O)c(O)c1-3,27.6 µM (active) and 22.8 µM (active)
23,CCCCCCCCCCCCCCCC[N+](C)(C)Cc1ccccc1,70.8 µM (active) and 35 µM (active)
24,C=CCc1ccc(O)c(OC)c1,inactive
25,NC(CO)(CO)CO,inactive
26,CS(=O)(=O)OCCCCOS(C)(=O)=O,inactive
27,O=S1(=O)OC(c2ccc(O)cc2)(c2ccc(O)cc2)c2ccccc21,27.3 µM (active) and 11.9 µM (active)
28,CC(C)C(=O)Nc1ccc([N+](=O)[O-])c(C(F)(F)F)c1,inactive
29,CCCCCCc1ccc(O)cc1O,48.7 µM (active) and 61.1 µM (active) and inactive
